“And” between values parts separate entries of the source, which are not always exact repeats. Identical values can stand only once. The source made the active and inactive calls.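 How the source made its calls, unless noted: active means thallium flux through the channel raised or lowered by more than 3 SD from vehicle-only wells, actives on both sides; inactive means the rest.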

Assay [1] is described as follows: P. berghei load reduction in hepatocytes – cell-based, HepG2, luciferase luminescence, HepG2 viability, primary screen (AID 624349; in the data active means parasite load remaining mostly below about 12%, no sharp cut-off; inactive means mostly above about 10%;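 further: 100% = mean of DMSO negative control wells on the same plate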). The note with it: P. berghei liver stage in HepG2, luciferase luminescence, concentration not given here; parasite load remaining: stronger effect = lower value; viability: measured here: HepG2 viability without parasites.
Assay [2] is described as follows: signal quenchers or enhancers, Cy5 substrate/SSB – biochemical, NIH Clinical Collection, E. coli SSB, artefact control for HCV NS3 helicase inhibitor project (AID 743268; call rule not given here). The note with it: Cy5-oligo bound E. coli SSB, fluorescence interference.
For assay [3], the system named is Hepatitis C virus NS3 helicase. As to the kind of experiment: blockers of NS3h binding to DNA – biochemical, fluorescence polarization, NIH Clinical Collection, primary screen (AID 743270; call rule not given here). The note with it: NS3 helicase binding to Cy5-dT15 DNA, stronger effect = higher value, concentration not given here. On the technique in general: In fluorescence polarisation assays a small probe gives low polarisation when free and higher when bound to something large.

Assay [4] deals with Single-stranded DNA-binding protein (Escherichia coli (strain K12)) (UniProt P0AGE0). As to the kind of experiment: SSB-ssDNA binding inhibitors – biochemical, fluorescence polarization, NIH Clinical Collection, counter-screen for HCV NS3 helicase inhibitor project (AID 743271; in the data active means inhibition above about 28%). As to conditions: E. coli SSB-DNA binding, stronger effect = higher value, concentration not given here.
Assay [5] can be described thus: compounds distorting NS3 helicase fluorescence signal – biochemical, NIH Clinical Collection, artefact control for HCV NS3 helicase inhibitor project (AID 743272; call rule not given here;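 further: HCV NS3 helicase with a Cy5 labelled single stranded DNA probe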). As to conditions: fluorescence interference counterscreen, HCV NS3 helicase assay; stronger effect = lower value. On the technique in general: A counterscreen serves to expose hits that act by an unwanted route or on another target.

The target of assay [6] is 6-phosphogluconate dehydrogenase, decarboxylating (Homo sapiens) (UniProt P52209). The assay is described as follows: inhibition of human phosphogluconate dehydrogenase – biochemical, recombinant enzyme, NADPH absorbance, primary screen (AID 1159550;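 active means at least 20% inhibition of 6-phosphogluconate dehydrogenase activity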). As to conditions: recombinant 6PGD, NADPH absorbance 341 nm; at 10 µM; stronger effect = higher value.
Sequence of 6-phosphogluconate dehydrogenase, decarboxylating (Homo sapiens) (P52209 whole entry, looked up): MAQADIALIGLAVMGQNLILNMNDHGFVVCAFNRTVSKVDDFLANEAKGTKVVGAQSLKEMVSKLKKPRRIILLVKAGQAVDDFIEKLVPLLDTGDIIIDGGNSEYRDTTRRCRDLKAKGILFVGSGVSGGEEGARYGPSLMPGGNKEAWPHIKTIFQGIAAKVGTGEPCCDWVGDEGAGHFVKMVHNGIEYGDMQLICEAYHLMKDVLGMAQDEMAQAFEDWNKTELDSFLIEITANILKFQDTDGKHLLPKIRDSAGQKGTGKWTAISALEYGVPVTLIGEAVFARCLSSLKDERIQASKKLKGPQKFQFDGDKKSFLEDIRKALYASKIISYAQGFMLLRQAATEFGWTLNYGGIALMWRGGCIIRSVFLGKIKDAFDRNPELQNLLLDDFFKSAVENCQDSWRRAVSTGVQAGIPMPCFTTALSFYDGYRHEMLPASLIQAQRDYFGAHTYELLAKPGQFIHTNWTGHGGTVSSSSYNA
The nature of assay [7]: modulation of C. elegans fzo-1 (AID 1259413; call rule not given here;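 further: fzo-1 mutant C. elegans worms in liquid wells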). As to conditions: C. elegans fzo-1 modulator screen, mean read-out; stronger effect = higher value.
A short description of assay [8]: viability loss with induced miR-34 in A549 – imaging, A549 dox-inducible miR-34, nuclei and caspase counts, primary screen (AID 1347080;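 active means compounds whose cell count with miR-34 switched on is under 0.7 times the count with it off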). As to conditions: A549 miR-34 inducible, Hoechst nuclei count, 48 h.
A short description of assay [9]: galactose survival enhancers in mitochondrial complex I cybrids – cell-based, galactose medium, ATP luminescence, primary screen (AID 1645843;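 active means z-score of at least 1.8 in each of two replicates, scored against plate mean and spread of sample wells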;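 further: positive z means more ATP and so rescue of galactose-driven cybrid death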). The note with it: complex I mutant cybrid cells, 72 h, stronger effect = higher value.
Another assay relates to F380Y. As to the kind of experiment: BK channel mutant inhibitors and activators – cell-based, U2OS BacMam, thallium flux, beta subunits, selectivity assay, profiling panel (AID 1259406).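 Further: initial slope of Thallos dye fluorescence rise after thallium is added; log ratio against the mean of 0.3% DMSO vehicle wells on the same plate.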 As to conditions: U2OS BacMam BK variants, at 30 µM.
The next assay concerns F380Y/beta2Delta. Described as above. The note with it: U2OS BacMam BK variants, at 30 µM.
For assay [10], the target named is Calcium-activated potassium channel subunit alpha-1 (Homo sapiens) + Leucine-rich repeat-containing protein 26 (Homo sapiens) (UniProt Q12791+Q2I0M4). Described as above. The note with it: U2OS BacMam BK variants, F380Y/Slo1WT/gamma1, at 30 µM.
Sequence of Calcium-activated potassium channel subunit alpha-1 (Homo sapiens) + Leucine-rich repeat-containing protein 26 (Homo sapiens) (Q2I0M4 whole entry, looked up, one chain of several): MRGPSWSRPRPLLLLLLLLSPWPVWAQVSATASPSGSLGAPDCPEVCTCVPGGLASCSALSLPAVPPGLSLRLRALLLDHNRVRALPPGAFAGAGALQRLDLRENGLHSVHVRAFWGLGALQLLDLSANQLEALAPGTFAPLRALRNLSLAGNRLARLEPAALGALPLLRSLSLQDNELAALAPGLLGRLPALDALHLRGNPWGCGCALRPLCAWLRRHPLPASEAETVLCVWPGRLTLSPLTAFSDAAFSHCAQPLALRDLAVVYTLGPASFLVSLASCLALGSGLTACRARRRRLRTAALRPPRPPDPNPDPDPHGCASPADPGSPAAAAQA
For another assay, the system named is R275C. Described as above. The note with it: U2OS BacMam BK variants, at 30 µM.
In the next assay the test system is R275C/beta1. Described as above. The note with it: U2OS BacMam BK variants, at 30 µM.
For another assay, the system named is R275C/beta2Delta. Described as above. As to conditions: U2OS BacMam BK variants, at 30 µM.
Assay [11] can be described thus: EMT-state selective cytotoxicity in co-culture – imaging, PC-3E GFP, TEM4-18 mCherry, primary screen (AID 1345086;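 active means compounds killing one labelled cell type while sparing the other, by normalised counts and ratio limits, not self-fluorescent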;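 on all read-outs here: cells exposed to compound for 72 h before imaging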;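 on red/green cell ratio (normalised): normalised mesenchymal count divided by normalised epithelial count so high means epithelial killing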). As to conditions: PC-3E GFP / TEM4-18 mCherry co-culture, imaging cell counts, at 1 µM; for red/green cell ratio (normalised): actives lie on both sides, counts scaled to control wells, 1 = unselective.
A short description of assay [12]: MELAS cybrid and Rieske KO viability enhancers – cell-based, MELAS cybrids, Rieske KO mouse fibroblasts, CellTiter-Glo, primary screen (AID 1508586;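 active means mean z-score across replicates of 1.96 or higher in either the MELAS or the Rieske mutant cell line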;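 further: z relative to plate mean and SD of compound and empty wells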). The note with it: low glucose. (In ATP-based viability assays light output follows the ATP content of the culture.)
Assay [13] has as its target NAD(+) hydrolase SARM1 (Homo sapiens) (UniProt Q6SZW1). As to the kind of experiment: blocking NAD cleavage by SARM1 SAM-TIR – cell lysate, NAD-Glo luminescence (AID 1508614;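 active means compound whose remaining NAD level is above about 45 nM, limit read from the data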). The note with it: SAM-TIR HEK293T lysate NADase, at 1 µM, stronger effect = higher value.
Assay [14] has as its target Mitogen-activated protein kinase 7 (Homo sapiens) (UniProt Q13164). The assay is described as follows: Gal4-ERK5 driven luciferase induction – cell-based, HTS, primary screen (AID 1508626;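 active means luciferase signal above three times the same-plate solvent-only control wells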;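 further: luciferase driven by Gal4-ERK5 fusion binding five Gal4 sites before minimal TATA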). The note with it: HeLa Gal4-ERK5 transactivation, 18 h, at 5 µM, stronger effect = higher value.
The mark [15] stands for this setting: stronger effect = lower value, cell number ratio, induced over uninduced.
Where [16] appears, read: measured here: relative caspase fold change +Dox/-Dox.
The mark [17] stands for this setting: measured here: total cells with miR-34 induction, stronger effect = lower value.
Where [18] appears, read: measured here: total cells without miR-34 induction.
[19] abbreviates: measured here: epithelial PC-3E GFP cell survival.
[20] abbreviates: measured here: mesenchymal TEM4-18 mCherry cell survival.
[21] abbreviates: MELAS cybrid survival, CellTiter-Glo 48 h, stronger effect = higher value.
[22] abbreviates: Rieske KO mouse fibroblast survival, CellTiter-Glo 72 h.

Sequence of Mitogen-activated protein kinase 7 (Homo sapiens) (Q13164 whole entry, looked up, the tested form may be a part): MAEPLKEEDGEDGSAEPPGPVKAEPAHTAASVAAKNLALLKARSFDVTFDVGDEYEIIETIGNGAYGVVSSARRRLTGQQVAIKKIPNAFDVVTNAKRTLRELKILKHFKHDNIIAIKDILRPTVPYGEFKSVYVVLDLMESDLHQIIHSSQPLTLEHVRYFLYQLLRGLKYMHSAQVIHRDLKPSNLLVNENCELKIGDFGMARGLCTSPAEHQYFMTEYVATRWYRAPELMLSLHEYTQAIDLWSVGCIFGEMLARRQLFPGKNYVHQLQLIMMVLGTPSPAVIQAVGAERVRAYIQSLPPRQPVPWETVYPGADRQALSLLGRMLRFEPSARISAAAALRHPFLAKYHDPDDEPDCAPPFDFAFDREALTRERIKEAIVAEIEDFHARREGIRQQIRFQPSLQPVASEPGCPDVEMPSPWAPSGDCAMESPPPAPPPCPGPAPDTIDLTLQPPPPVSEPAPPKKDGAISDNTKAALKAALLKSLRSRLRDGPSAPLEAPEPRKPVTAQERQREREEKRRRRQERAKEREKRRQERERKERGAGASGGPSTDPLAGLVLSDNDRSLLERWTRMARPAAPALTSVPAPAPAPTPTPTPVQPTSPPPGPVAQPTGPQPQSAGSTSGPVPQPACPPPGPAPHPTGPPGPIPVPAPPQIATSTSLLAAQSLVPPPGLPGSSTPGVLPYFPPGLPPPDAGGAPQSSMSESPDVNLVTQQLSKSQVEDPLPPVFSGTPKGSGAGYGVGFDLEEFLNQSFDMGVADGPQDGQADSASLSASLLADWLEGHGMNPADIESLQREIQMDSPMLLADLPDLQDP
Sequence of NAD(+) hydrolase SARM1 (Homo sapiens) (Q6SZW1 whole entry, looked up, the tested form may be a part): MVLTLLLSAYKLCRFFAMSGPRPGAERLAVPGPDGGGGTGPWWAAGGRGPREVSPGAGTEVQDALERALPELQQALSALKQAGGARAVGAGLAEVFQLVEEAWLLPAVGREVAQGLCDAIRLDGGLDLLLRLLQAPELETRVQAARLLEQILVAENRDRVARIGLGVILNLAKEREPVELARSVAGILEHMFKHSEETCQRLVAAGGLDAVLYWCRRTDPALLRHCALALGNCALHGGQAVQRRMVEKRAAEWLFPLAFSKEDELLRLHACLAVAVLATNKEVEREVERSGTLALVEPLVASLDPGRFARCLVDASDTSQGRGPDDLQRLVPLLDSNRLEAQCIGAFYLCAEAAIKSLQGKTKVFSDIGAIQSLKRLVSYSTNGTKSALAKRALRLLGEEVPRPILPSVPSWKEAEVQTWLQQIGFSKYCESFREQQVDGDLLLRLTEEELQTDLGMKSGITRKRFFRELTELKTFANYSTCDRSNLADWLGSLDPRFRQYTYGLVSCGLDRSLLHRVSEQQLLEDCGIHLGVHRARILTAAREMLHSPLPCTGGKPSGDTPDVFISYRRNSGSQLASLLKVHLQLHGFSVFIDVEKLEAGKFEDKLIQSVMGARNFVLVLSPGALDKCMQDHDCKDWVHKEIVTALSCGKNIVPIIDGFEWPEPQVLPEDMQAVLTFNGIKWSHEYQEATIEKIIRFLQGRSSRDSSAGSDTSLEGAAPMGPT

By viability is commonly meant a read-out of living cells in per cent, often relative to untreated cells. In general, inhibition refers to the relative decrease from the control value, in per cent. Turning to `CC1(C)SC2C(NC(=O)COc3ccccc3)C(=O)N2C1C(=O)O` (stereo not given), the parasite load remaining in assay [1] was 83.2% (inactive). The viability in assay [1] came to 94.2%. Also, the fluorescence ratio in assay [2] is 0.71 (active); in assay [5], 1.01 (inactive). Also, the inhibition in assay [3] is -3.18% (inactive); in assay [4], -5.05% (inactive); in assay [6], 3.81% (inactive). In addition, the mean signal in [7] is 260 (inactive). The fold change is 0.993 (inactive) in [8] (setting [15]) and 1.37 in assay [8] (setting [16]). In addition, the cell count came out at 11000 in assay [8] (setting [17]) and 11100 in [8] (setting [18]). Besides, the z-score in assay [9] was 1.5 (inactive). The log fold change Tl+ flux is -0.00633 (inactive) with F380Y; 0.0322 (inactive) with F380Y/beta2Delta; -0.0109 (inactive) in [10]; 0.00635 (inactive) in the assay on R275C; 0.0123 (inactive) in the assay with R275C/beta1; -0.0109 (inactive) in the assay on R275C/beta2Delta.
Consider `CCCc1nc(C(C)(C)O)c(C(=O)OCc2oc(=O)oc2C)n1Cc1ccc(-c2ccccc2-c2nn[nH]n2)cc1`, for which the parasite load remaining in [1] was 123% (inactive) and 56.6% (inactive) and 38.5% (inactive). Moreover, the viability in assay [1] is 84.8% and 93.3% and 100%. The inhibition in assay [6] was -1.37% (inactive). In [7], the mean signal was 232 (inactive). For the same compound, the red/green cell ratio (normalised) in assay [11] is 1.07 (inactive). In addition, the results for the normalised cell number in assay [11] (setting [19]) and in [11] (setting [20]) were 1.01 and 1.08, respectively. Moreover, the fold change was 0.993 (inactive) and 0.942 (inactive) and 0.929 (inactive) in assay [8] (setting [15]); 0.262 and 5.26 and 0.77 in assay [8] (setting [16]). In addition, the cell count in assay [8] (setting [17]) was 7890 and 12500 and 10500; in assay [8] (setting [18]) it was 7940 and 13300 and 11300. Moreover, the z-score in assay [12] (setting [21]) was -0.0808 (inactive) and -0.0697 (inactive) and -0.516 (inactive); in assay [12] (setting [22]), -0.0525 and -0.445 and -0.184; in assay [9] it was 0.375 (inactive). Further, the remaining NAD in assay [13] is 10 nM (inactive). Further, the luciferase signal in [14] was 116 AU (inactive).
Take `COc1cc(-c2coc3cc(OCc4ccccc4)c(OC)c(O)c3c2=O)cc(O)c1OC`: the inhibition in [6] was 9.07% (inactive). The red/green cell ratio (normalised) in assay [11] is 0.97 (inactive). Moreover, the values for the normalised cell number in assay [11] (setting [19]) and in assay [11] (setting [20]) were 1.1 and 1.07, respectively.
Turning to `CC(=O)OCC(=O)[C@@]1(O)CC[C@H]2[C@@H]3CCC4=CC(=O)CC[C@]4(C)[C@H]3[C@@H](O)C[C@@]21C`, in [1], the parasite load remaining is 82.4% (inactive) and 26% (inactive). In addition, the viability in assay [1] is 130% and 68%. Besides, the fluorescence ratio in assay [2] and in assay [5] was 0.96 (inactive) each time. The values for the inhibition in assay [3], in assay [4] and in [6] were -0.45% (inactive), 1.81% (inactive) and 8.37% (inactive), respectively. Further, the fold change in [8] (setting [15]) is 0.933 (inactive) and 0.77 (inactive); in assay [8] (setting [16]), 0.523 and 1.29. Further, the cell count in assay [8] (setting [17]) is 7330 and 6560; in [8] (setting [18]), 7860 and 8520. Besides, the z-score in assay [12] (setting [21]) was 0.499 (inactive) and 0.396 (inactive); in assay [12] (setting [22]), 0.874 and 1.08; in assay [9], -0.03 (inactive) and 0.39 (inactive). Besides, the remaining NAD in assay [13] was 10 nM (inactive). Moreover, in assay [14], the luciferase signal was 36 AU (inactive). In addition, the log fold change Tl+ flux was -0.0118 (inactive) in the assay on F380Y; 0.0163 (inactive) in the assay on F380Y/beta2Delta; 0.0135 (inactive) in assay [10]; -0.0512 (inactive) with R275C; -0.0363 (inactive) with R275C/beta1; -0.0239 (inactive) with R275C/beta2Delta.
Regarding `CCCCCCCC/C=C/CCCCCCCCOP(=O)([O-])OCC[N+](C)(C)C`, the inhibition in [6] is 17.1% (inactive). Moreover, the red/green cell ratio (normalised) in assay [11] is 0.71 (inactive). The normalised cell number in assay [11] (setting [19]) is 1.36; in [11] (setting [20]), 0.96.

The record behind these values is PubChem BioAssay.
